Assay outcomes (PubChem BioAssay)
Shown are actives, neighbours in structure and some others; about 4% of the full set was active somewhere.
tim10-1 inh: growth inhibitors of tim10-1 mutant yeast, primary screen, luminescence, uHTS. S. cerevisiae tim10-1 ts strain growth, BacTiter-Glo, 24 h. inhibition, % at 20 µM. hit rate 2.2% among 330,000. AID 463190, 2010;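 active = inhibition of at least 40%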;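 note: mutant grown at 25 °C; 0% = DMSO wells with yeast and 100% = wells holding no yeast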
tim23-1 inh: growth inhibitors of tim23-1 mutant yeast, primary screen, luminescence, uHTS. hit rate 1.3% among 330,000. AID 463212, 2010. S. cerevisiae tim23-1 growth, BacTiter-Glo luminescence, 24 h. inhibition, % at 20 µM;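 active = growth inhibition of the mutant yeast at or above 50%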;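 note: temperature-sensitive mutant grown at 25 °C; plate controls were DMSO-treated mutant yeast for no effect and medium wells lacking yeast for full effect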
NALP1 inh: NALP1 inflammasome inhibitors in reconstituted yeast, colorimetric, S. cerevisiae, triplicate retest; S. cerevisiae NALP1/ASC/caspase-1 growth, X-gal OD620, 72 h; inhibition, % at 10 µM; hit rate 0.61% among 280,000; in the data active = inhibition mostly above about 24%, no sharp cut-off; inactive = mostly below about 32%
TIM10 inh: growth inhibitors of isogenic TIM10 control yeast, primary screen, counter-screen for tim10-1 yeast inhibitor project, luminescence, uHTS | S. cerevisiae TIM10 strain growth, BacTiter-Glo luminescence, 24 h | inhibition, % at 10 µM | hit rate 1.4% among 330,000 | AID 463195, 2010;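 active = inhibition of 40% or more at the single tested concentration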;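 note: wild-type TIM10 isogenic control strain grown at permissive 25 °C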
NLRP3 yeast inh: NALP3 inflammasome inhibitors in reconstituted yeast, primary screen, luminescence, uHTS; inhibition, % at 10 µM; Yeast reconstituted NLRP3/ASC/caspase-1, beta-gal luminescence, 24 h; hit rate 0.39% among 330,000;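 active = inhibition of 50% or more; inactive = inhibition below 50%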;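 note: plate controls were induced DMSO wells for no effect and uninduced yeast grown without galactose for full effect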
An asterisk follows results filed as active.

For Cc1ccc(C(=O)O/N=C2\CCCc3ccccc32)cc1 the results were tim10-1 inh 31, tim23-1 inh 20, NALP1 inh 5, TIM10 inh 33 and NLRP3 yeast inh 14.
Screening O=C(c1cc(C2CC2)nc2ccccc12)N1N=C(C(F)F)CC1(O)C(F)F (centres undefined) returned tim10-1 inh 11, tim23-1 inh 10, NALP1 inh 7, TIM10 inh 6 and NLRP3 yeast inh 8.
Screening Nc1ccccc1SCc1csc(-c2ccc(Cl)cc2)n1 returned tim10-1 inh 26, tim23-1 inh 30, NALP1 inh 40*, TIM10 inh 23 and NLRP3 yeast inh 36.
`O=C(c1nc2ccccc2s1)N1CCSCC1` gave tim10-1 inh 7, tim23-1 inh 12, NALP1 inh -1, TIM10 inh -3 and NLRP3 yeast inh -9.
N#Cc1nccnc1S(=O)(=O)c1cccs1 was read as tim10-1 inh 22, tim23-1 inh 2, NALP1 inh 23*, TIM10 inh 5 and NLRP3 yeast inh 46.
Cc1ccc(N2CCN(c3ccc(C)cc3)C2c2cccnc2)cc1 was read as tim10-1 inh 10, tim23-1 inh 21, NALP1 inh 40*, TIM10 inh 24 and NLRP3 yeast inh 29.
Cn1cnc2cc(NC(=O)c3cccs3)ccc21 was read as tim10-1 inh 18, tim23-1 inh 11, NALP1 inh -10, TIM10 inh 29 and NLRP3 yeast inh 21.
For CSc1nnc(NC(=O)c2nc(S(=O)(=O)Cc3ccccc3)ncc2Cl)s1 the results were tim10-1 inh 14, tim23-1 inh 15, NALP1 inh -12, TIM10 inh 10 and NLRP3 yeast inh 12.
CCN(Cc1ccccc1)Cc1ccc(OCc2ccccc2)cc1 was read as tim10-1 inh -128, tim23-1 inh -19, NALP1 inh 38*, TIM10 inh -68 and NLRP3 yeast inh 41.
Screening CN1CCN(c2ccc(NC(=S)NC(=O)c3cccc4ccccc34)cc2)CC1 returned tim10-1 inh -3, tim23-1 inh -3, NALP1 inh 10, TIM10 inh 3 and NLRP3 yeast inh 24.
COCCN=C1Sc2nc3ccc(C)cc3cc2CN1Cc1ccco1 was read as tim10-1 inh 25, tim23-1 inh 37, NALP1 inh 48*, TIM10 inh 15 and NLRP3 yeast inh 1.
For O=C(CC1NC(=O)NC1=O)Nc1ccc(Cl)cc1 (centres undefined) the results were tim10-1 inh -9, tim23-1 inh 3, NALP1 inh 38*, TIM10 inh -7 and NLRP3 yeast inh 16.
`Fc1ccc(Nc2ccnc(Nc3ccc(F)cc3)n2)cc1` gave tim10-1 inh 11, tim23-1 inh 10, NALP1 inh 84*, TIM10 inh 32 and NLRP3 yeast inh 21.
For COc1ccc(CNC(=O)Cn2c(=O)oc3ccccc32)cc1OC the results were tim10-1 inh -2, tim23-1 inh 3, NALP1 inh 43*, TIM10 inh 3 and NLRP3 yeast inh 14.
For Cc1ccc(OCCC(=O)O)cc1 the results were tim10-1 inh 4, tim23-1 inh -13, NALP1 inh 0, TIM10 inh 12 and NLRP3 yeast inh 5.
Screening O=C(CNC(=O)c1ccccc1F)NCCc1ccc(Cl)cc1Cl returned tim10-1 inh -3, tim23-1 inh 18, NALP1 inh -25, TIM10 inh 7 and NLRP3 yeast inh 12.
`CN(C)c1ccc(NS(=O)(=O)c2ccc(-c3csnn3)cc2)cc1` gave tim10-1 inh 25, tim23-1 inh 12, NALP1 inh 43*, TIM10 inh 16 and NLRP3 yeast inh 20.
COc1cc(CCCN2CCNC[C@@H]2Cc2ccccc2)cc(OC)c1OC was read as tim10-1 inh -20, tim23-1 inh -7, TIM10 inh -1 and NLRP3 yeast inh 18.
CCOC(=O)c1cnc2c(C(F)(F)F)cccc2c1N1CCN(C)CC1 was read as tim10-1 inh 12, tim23-1 inh 7, NALP1 inh 10, TIM10 inh -12 and NLRP3 yeast inh 10.
c1ccc(N2CCN(c3ncccn3)CC2)cc1 was read as tim10-1 inh -32, tim23-1 inh -10, NALP1 inh 26*, TIM10 inh -13 and NLRP3 yeast inh 46.
`O=C(c1ccc(CSc2ccc(Cl)cc2)cc1)N1CCCC1` gave tim10-1 inh 23, tim23-1 inh 18, NALP1 inh 4, TIM10 inh -14 and NLRP3 yeast inh 22.
Screening COc1cccc(NC(=O)CN(C)C(=O)c2ccc(Cl)c(S(=O)(=O)N3CCCCCC3)c2)c1 returned tim10-1 inh 3, tim23-1 inh 2, TIM10 inh -3 and NLRP3 yeast inh -9.
For COCCCNS(=O)(=O)c1ccc(S(=O)(=O)N2CCCC2)cc1 the results were tim10-1 inh 13, tim23-1 inh 14, NALP1 inh 38*, TIM10 inh -12 and NLRP3 yeast inh 7.
For C[C@@H](C(=O)NCc1ccccc1)N1C(=O)C2CC=CCC2C1=O (some centres undefined) the results were tim10-1 inh -1, tim23-1 inh -1, NALP1 inh 36*, TIM10 inh -5 and NLRP3 yeast inh 8.
Cc1ccc(S(=O)(=O)N2C(=O)CCC2C(=O)NCc2ccco2)cc1 (centres undefined) was read as tim10-1 inh 3, tim23-1 inh 10, NALP1 inh 40*, TIM10 inh -22 and NLRP3 yeast inh -5.
CCOC(=O)c1ccc(NC(=O)c2ccc(CN3CCOCC3)cc2)cc1 was read as tim10-1 inh -15, tim23-1 inh 7, NALP1 inh 41, TIM10 inh -22 and NLRP3 yeast inh 12.
Screening Cc1cc(Br)ccc1OCCCCN1CCC(C)CC1 returned tim10-1 inh -47, tim23-1 inh 11, NALP1 inh 56*, TIM10 inh -9 and NLRP3 yeast inh 12.
`O=C(Nc1cccc(F)c1)c1cccnc1` gave tim10-1 inh -36, tim23-1 inh 14, NALP1 inh -8, TIM10 inh 10 and NLRP3 yeast inh 0.
`Cn1c(=S)n(/N=C/c2ccc3c(c2)OCO3)c2ccccc21` gave tim10-1 inh 7, tim23-1 inh 0, NALP1 inh 6, TIM10 inh -7 and NLRP3 yeast inh 12.
For CCOc1ccc(N2C(=O)CC(N3CCOCC3)C2=O)cc1 (centres undefined) the results were tim10-1 inh 0, tim23-1 inh 21, NALP1 inh 27, TIM10 inh 16 and NLRP3 yeast inh -8.
